Experimental findings from PubChem BioAssay are described below.

The structures appear in SMILES notation.

Sequence of Follistatin-related protein 3 (Homo sapiens) (O95633 whole entry, looked up): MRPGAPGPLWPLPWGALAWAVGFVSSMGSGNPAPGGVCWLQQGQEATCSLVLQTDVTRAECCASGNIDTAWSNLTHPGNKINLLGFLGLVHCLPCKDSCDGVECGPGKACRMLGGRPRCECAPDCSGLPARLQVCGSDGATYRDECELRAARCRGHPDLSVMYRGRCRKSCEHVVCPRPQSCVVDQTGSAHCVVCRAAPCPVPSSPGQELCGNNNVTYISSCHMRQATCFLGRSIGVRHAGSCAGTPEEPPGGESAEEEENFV

In one experiment the target is Epidermal growth factor receptor (Homo sapiens) (UniProt P00533). Kind of experiment: compounds binding epidermal growth factor receptor – biochemical, small-molecule microarray, 635 nm fluorescence, primary screen (AID 1104).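 Further: score merges 667 nm emission intensity with spot signal to noise over triplicate slides.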 The conditions noted are these: EGFR binding, higher = more signal.
Sequence of Epidermal growth factor receptor (Homo sapiens) (P00533 whole entry, looked up): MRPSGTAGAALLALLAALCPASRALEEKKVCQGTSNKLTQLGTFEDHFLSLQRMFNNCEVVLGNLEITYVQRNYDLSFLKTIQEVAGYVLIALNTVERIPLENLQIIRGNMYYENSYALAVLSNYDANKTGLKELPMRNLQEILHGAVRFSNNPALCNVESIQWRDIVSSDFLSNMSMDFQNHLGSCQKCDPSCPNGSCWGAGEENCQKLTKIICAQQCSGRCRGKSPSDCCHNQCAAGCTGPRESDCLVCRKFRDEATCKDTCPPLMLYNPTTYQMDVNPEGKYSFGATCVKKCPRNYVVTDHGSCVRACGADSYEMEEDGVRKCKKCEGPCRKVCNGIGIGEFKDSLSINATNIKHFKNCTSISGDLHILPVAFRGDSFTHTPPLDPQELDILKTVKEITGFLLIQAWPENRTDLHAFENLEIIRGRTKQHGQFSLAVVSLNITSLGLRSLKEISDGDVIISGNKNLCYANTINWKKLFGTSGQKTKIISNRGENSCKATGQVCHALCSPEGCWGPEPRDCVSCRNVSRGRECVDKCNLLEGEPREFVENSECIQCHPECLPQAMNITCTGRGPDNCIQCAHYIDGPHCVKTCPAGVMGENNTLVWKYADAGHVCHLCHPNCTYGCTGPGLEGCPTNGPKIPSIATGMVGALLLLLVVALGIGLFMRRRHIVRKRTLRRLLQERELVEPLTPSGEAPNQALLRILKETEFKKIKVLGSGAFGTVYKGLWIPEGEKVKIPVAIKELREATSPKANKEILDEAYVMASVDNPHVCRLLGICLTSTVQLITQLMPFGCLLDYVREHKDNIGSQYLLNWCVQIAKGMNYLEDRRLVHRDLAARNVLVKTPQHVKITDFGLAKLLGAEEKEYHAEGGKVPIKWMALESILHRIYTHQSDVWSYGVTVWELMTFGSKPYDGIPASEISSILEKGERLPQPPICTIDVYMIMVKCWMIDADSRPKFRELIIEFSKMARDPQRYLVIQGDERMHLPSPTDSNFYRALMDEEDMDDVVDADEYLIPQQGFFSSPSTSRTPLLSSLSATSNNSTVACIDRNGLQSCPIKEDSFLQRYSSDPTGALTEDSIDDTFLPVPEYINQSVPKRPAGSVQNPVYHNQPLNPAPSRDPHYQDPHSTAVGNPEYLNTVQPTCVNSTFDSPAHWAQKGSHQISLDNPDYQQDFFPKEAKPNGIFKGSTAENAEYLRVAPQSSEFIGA
Compound `CCOC(=O)C[C@H]1[C@H](OC(=O)Cc2ccc3c(c2)OCO3)[C@@H](NC(=O)C2CCCCC2)c2cc(OCCCO)ccc2N1C(=O)c1ccc2ccccc2n1` registered a composite z-score of 0.713.
Take `CN1C(=O)C2C=CC(C(O)c3c(F)cccc3Cl)N(Nc3ccccc3)C2C1=O` (stereo unspecified): the composite z-score was determined as 0.257.
On the same count and under the same terms, next, `COCCCNC(=O)[C@]1(Cc2ccccc2CN=[N+]=[N-])N=C(c2ccc(OCCCO)cc2)O[C@@H]1c1ccccc1`: -0.251; `[N-]=[N+]=NCc1ccccc1C[C@@]1(C(N)=O)N=C(c2ccc(OCCCO)cc2)O[C@@H]1c1ccccc1CN=[N+]=[N-]`: -0.238.
Take `COC(=O)[C@@]1(Cc2ccc(OC)cc2)[C@H]2c3cc(C(=O)N4CCCC4)n(CCc4cc5ccccc5[nH]4)c3C[C@H]2CN1C(=O)c1ccccc1`: the composite z-score was 0.124.
`COCCOC(=O)N1C(=O)[C@@]2(c3cc(C#Cc4ccc(OC)cc4)ccc31)[C@H](C(=O)NC[C@H](O)c1ccccc1)[C@H]1C(=O)O[C@H](c3ccccc3)[C@H](c3ccccc3)N1[C@@H]2c1ccc(O)cc1` yielded a composite z-score of 0.725.
For the compound `C=CC[C@@]12N=C(c3ccc(OCCCO)cc3)O[C@@H]1c1ccccc1N(CCS(=O)(=O)c1ccccc1)C2=O`, the composite z-score was found to be 0.272.
Take `C=CCN1C(=O)[C@]2(CC=C)N=C(c3ccc(OCCCO)cc3)O[C@@H]2c2ccccc21`: the composite z-score amounted to 0.925.
The compound `Cc1ccc(S[C@]2(C(=O)NCC(C)C)CC(=O)N(Cc3ccccc3Cl)[C@@H]2c2ccc(CO)cc2I)cc1` gave a composite z-score of -0.409.
Still for that read-out and setting: next, `COc1ccccc1CN1C(=O)c2ccccc2[C@](Cc2ccccc2I)(C(=O)NC(C)C)[C@@H]1c1ccc(CO)cc1`: 0.457; `CCOc1cc(C(O)C2C=CC3C(=O)N(C4CCCCC4)C(=O)C3N2Nc2ccc(OC)cc2)ccc1O` (stereo unspecified): 0.388.
Same read-out and setting: the figure for `COCCOC(=O)N1C(=O)[C@@]2(c3cc(C#Cc4ccc(OC)cc4)ccc31)[C@H](C(=O)N1CCCCCCC1)[C@H]1C(=O)O[C@H](c3ccccc3)[C@H](c3ccccc3)N1[C@@H]2c1ccc(O)cc1` is 0.519.
Same read-out and setting: the figure for `C=C(C(=O)CC[C@H](OC(=O)c1cccnc1)c1ccc(CO)o1)C(C)C` is 0.0193; for `COC(=O)[C@H](Cc1ccccc1)N1CC(/C=C/C2CC2)=C[C@@H]1[C@@H](O)Cc1ccccc1` it is 0.688.
As to `COC(=O)[C@@]1(Cc2ccc(OC)cc2)[C@H]2c3cc(C(=O)N(C)C)n(Cc4nc5ccccc5[nH]4)c3C[C@H]2CN1C(=O)c1ccccc1`, the composite z-score amounted to 0.0916.
`CN(C)C(=O)[C@]1(CCC(=O)OC(C)(C)C)N=C(c2ccc(OCCCO)cc2)O[C@@H]1c1ccccc1` yielded a composite z-score of -0.0133.
Same read-out and setting: next, `COCCOC(=O)N1C(=O)[C@@]2(c3cc(C#CC4(O)CCCCCC4)ccc31)[C@H](C(N)=O)[C@H]1C(=O)O[C@H](c3ccccc3)[C@H](c3ccccc3)N1[C@@H]2c1ccccc1OCCO`: 0.639; `Cc1ccc(S[C@]2(C(=O)NCC(F)(F)F)CC(=O)N(Cc3ccccc3)[C@@H]2c2ccc(CO)cc2)cc1`: -0.938.
Same read-out and setting: next, `COCCCNC(=O)[C@@]1(Sc2ccc(C)cc2)CC(=O)N(C2Cc3ccccc3C2)[C@@H]1c1ccc(CO)cc1I`: -0.689; `C=CC[C@]1(C(=O)N(C)C)N=C(c2ccc(OCCCO)cc2)O[C@H]1c1ccccc1N=[N+]=[N-]`: -0.257; `CCOC(=O)C1=CC[C@@H](c2ccccc2C(F)(F)F)N(S(=O)(=O)c2ccc(C)cc2)C1`: 0.29.
The compound `CC(C)C(O)C1C=CC2C(=O)N(C)C(=O)C2N1N(c1ccccc1)c1ccccc1` (stereo unspecified) yielded a composite z-score of -0.381.
`CCOC(=O)C1=CC[C@@H](c2ccc([N+](=O)[O-])cc2)N(S(=O)(=O)c2ccc(C)cc2)[C@H]1c1ccccc1` registered a composite z-score of 0.764.
For `[N-]=[N+]=NCc1ccccc1C[C@@]1(C(=O)N2CCCCC2)N=C(c2ccc(OCCCO)cc2)O[C@@H]1c1ccccc1N=[N+]=[N-]`, the composite z-score was determined as 0.13.
As for `C=C(/C(=C/C[C@@H](OC(=O)c1ccncc1)c1ccccc1OCCO)c1cc(C(=O)OC)ccc1OC)C(C)C`, the composite z-score was determined as 0.228.
Still for that read-out and setting: the figure for `COCCOC(=O)N1C(=O)[C@@]2(c3cc(C#CC4(O)CCCCCC4)ccc31)[C@H](C(N)=O)[C@H]1C(=O)O[C@H](c3ccccc3)[C@H](c3ccccc3)N1[C@@H]2c1ccc(O)cc1` is 0.406.

The next experiment has as its target Follistatin-related protein 3 (Homo sapiens) (UniProt O95633). Kind of experiment: compounds binding follistatin-related protein 3 – biochemical, small-molecule microarray, 635 nm fluorescence, primary screen (AID 1105).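 Further: score merges emission near 667 nm and signal to noise per printed spot across three slides.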 The conditions noted are these: FSTL3 binding, higher = more signal.
With `COC(=O)[C@@]1(Cc2ccccc2)[C@H]2c3cc(C(=O)N4CCCC4)[nH]c3C[C@H]2CN1C(=O)c1ccccc1`, the composite z-score was -0.444.
The same measure, in the same setting: the figure for `O=C(O)[C@H](Cc1ccccc1)n1cc(-c2ccccn2)nn1` is 0.333; for `O=C1O[C@@H](c2ccccc2)[C@@H](c2ccccc2)N2[C@@H](c3ccccc3OCCO)[C@]3(C(=O)Nc4ccc(C#CCCO)cc43)[C@@H](C(=O)N3CCN(c4ncccn4)CC3)[C@H]12` it is 0.315.
The same measure, in the same setting: the figure for `COc1ccc([Si](C)(C)[C@@H]2[C@@H](CCO)O[C@]3(C(=O)N(Cc4cccc(N5C(=O)c6ccccc6Oc6ccccc65)c4)c4ccccc43)[C@H]2C)cc1` is -0.491.
On to `CN(C)CCCN1C(=O)[C@@]2(c3ccc([N+](=O)[O-])cc3)CC(=O)N(CC34CC5CC(CC(C5)C3)C4)[C@@H]2c2ccc(CO)cc21`, for which the composite z-score is -0.116.
The compound `C[C@]12C(=O)N(CCCCCCO)[C@@H]3C(=O)N(c4ccc(Cl)cc4)CC=CC31O[C@@H]1/C=C\CCCOC(=O)C12` (stereo partly specified) showed a composite z-score of -0.394.
Take `CC1CC/C=C\[C@H]2OC34C=CCN(c5ccc6ccccc6c5)C(=O)[C@H]3N(C(CO)C(C)C)C(=O)[C@@H]4C2C(=O)O1` (stereo partly specified): the composite z-score is -0.163.
In the case of `O=C1O[C@@H](c2ccccc2)[C@@H](c2ccccc2)N2[C@@H](c3ccc(O)cc3)[C@]3(C(=O)Nc4ccc(C#CC5=CCCCC5)cc43)[C@@H](C(=O)N3CCN(c4ncccn4)CC3)[C@H]12`, the composite z-score came to 0.872.
Still for that read-out and setting: next, `C[C@H]1ON(c2ccc(C(=O)OC(C)(C)C)cc2)[C@@H](c2ccc(O)cc2)[C@@H]1C(=O)N1C(=O)OC[C@@H]1c1ccccc1`: 1.16.
Same read-out and setting: the figure for `CCOC(=O)C[C@H]1[C@H](OC(=O)Cc2ccc3c(c2)OCO3)[C@@H](NC(=O)C2CCCCC2)c2cc(OCCCO)ccc2N1C(=O)c1ccc2ccccc2n1` is 1.18; for `CN1C(=O)C2C=CC(C(O)c3c(F)cccc3Cl)N(Nc3ccccc3)C2C1=O` (stereo unspecified) it is 0.71.
On to `COCCCNC(=O)[C@]1(Cc2ccccc2CN=[N+]=[N-])N=C(c2ccc(OCCCO)cc2)O[C@@H]1c1ccccc1`, for which the composite z-score was 0.317.
Compound `[N-]=[N+]=NCc1ccccc1C[C@@]1(C(N)=O)N=C(c2ccc(OCCCO)cc2)O[C@@H]1c1ccccc1CN=[N+]=[N-]` displayed a composite z-score of 0.165.
Regarding `COC(=O)[C@@]1(Cc2ccc(OC)cc2)[C@H]2c3cc(C(=O)N4CCCC4)n(CCc4cc5ccccc5[nH]4)c3C[C@H]2CN1C(=O)c1ccccc1`, the composite z-score was 1.2.
For `COCCOC(=O)N1C(=O)[C@@]2(c3cc(C#Cc4ccc(OC)cc4)ccc31)[C@H](C(=O)NC[C@H](O)c1ccccc1)[C@H]1C(=O)O[C@H](c3ccccc3)[C@H](c3ccccc3)N1[C@@H]2c1ccc(O)cc1`, the composite z-score is 1.41.
On the same count and under the same terms, the figure for `C=CC[C@@]12N=C(c3ccc(OCCCO)cc3)O[C@@H]1c1ccccc1N(CCS(=O)(=O)c1ccccc1)C2=O` is 1.19; for `C=CCN1C(=O)[C@]2(CC=C)N=C(c3ccc(OCCCO)cc3)O[C@@H]2c2ccccc21` it is 1.18; for `Cc1ccc(S[C@]2(C(=O)NCC(C)C)CC(=O)N(Cc3ccccc3Cl)[C@@H]2c2ccc(CO)cc2I)cc1` it is -0.615.
The same measure, in the same setting: the figure for `COc1ccccc1CN1C(=O)c2ccccc2[C@](Cc2ccccc2I)(C(=O)NC(C)C)[C@@H]1c1ccc(CO)cc1` is 1.28.
The same measure, in the same setting: the figure for `CCOc1cc(C(O)C2C=CC3C(=O)N(C4CCCCC4)C(=O)C3N2Nc2ccc(OC)cc2)ccc1O` (stereo unspecified) is 0.741; for `COCCOC(=O)N1C(=O)[C@@]2(c3cc(C#Cc4ccc(OC)cc4)ccc31)[C@H](C(=O)N1CCCCCCC1)[C@H]1C(=O)O[C@H](c3ccccc3)[C@H](c3ccccc3)N1[C@@H]2c1ccc(O)cc1` it is 1.31.
In turn, `C=C(C(=O)CC[C@H](OC(=O)c1cccnc1)c1ccc(CO)o1)C(C)C` had a composite z-score of 0.406.
Still for that read-out and setting: next, `COC(=O)[C@H](Cc1ccccc1)N1CC(/C=C/C2CC2)=C[C@@H]1[C@@H](O)Cc1ccccc1`: 1.4.
Turning to `COC(=O)[C@@]1(Cc2ccc(OC)cc2)[C@H]2c3cc(C(=O)N(C)C)n(Cc4nc5ccccc5[nH]4)c3C[C@H]2CN1C(=O)c1ccccc1`, the composite z-score worked out at 1.35.
`CN(C)C(=O)[C@]1(CCC(=O)OC(C)(C)C)N=C(c2ccc(OCCCO)cc2)O[C@@H]1c1ccccc1` had a composite z-score of 0.011.
`COCCOC(=O)N1C(=O)[C@@]2(c3cc(C#CC4(O)CCCCCC4)ccc31)[C@H](C(N)=O)[C@H]1C(=O)O[C@H](c3ccccc3)[C@H](c3ccccc3)N1[C@@H]2c1ccccc1OCCO` displayed a composite z-score of 1.16.
Compound `Cc1ccc(S[C@]2(C(=O)NCC(F)(F)F)CC(=O)N(Cc3ccccc3)[C@@H]2c2ccc(CO)cc2)cc1` came in with a composite z-score of -0.763.
On the same count and under the same terms, next, `COCCCNC(=O)[C@@]1(Sc2ccc(C)cc2)CC(=O)N(C2Cc3ccccc3C2)[C@@H]1c1ccc(CO)cc1I`: -1.58.
On the same count and under the same terms, next, `C=CC[C@]1(C(=O)N(C)C)N=C(c2ccc(OCCCO)cc2)O[C@H]1c1ccccc1N=[N+]=[N-]`: 0.859; `CCOC(=O)C1=CC[C@@H](c2ccccc2C(F)(F)F)N(S(=O)(=O)c2ccc(C)cc2)C1`: 1.12.
Compound `CC(C)C(O)C1C=CC2C(=O)N(C)C(=O)C2N1N(c1ccccc1)c1ccccc1` (stereo unspecified) showed a composite z-score of -0.49.
On the same count and under the same terms, next, `CCOC(=O)C1=CC[C@@H](c2ccc([N+](=O)[O-])cc2)N(S(=O)(=O)c2ccc(C)cc2)[C@H]1c1ccccc1`: 1.26.
`[N-]=[N+]=NCc1ccccc1C[C@@]1(C(=O)N2CCCCC2)N=C(c2ccc(OCCCO)cc2)O[C@@H]1c1ccccc1N=[N+]=[N-]` yielded a composite z-score of -0.16.
`C=C(/C(=C/C[C@@H](OC(=O)c1ccncc1)c1ccccc1OCCO)c1cc(C(=O)OC)ccc1OC)C(C)C` registered a composite z-score of 0.467.
The same measure, in the same setting: next, `COCCOC(=O)N1C(=O)[C@@]2(c3cc(C#CC4(O)CCCCCC4)ccc31)[C@H](C(N)=O)[C@H]1C(=O)O[C@H](c3ccccc3)[C@H](c3ccccc3)N1[C@@H]2c1ccc(O)cc1`: 1.28.
